According to PubChem BioAssay (NCI):
About 79,000 compounds went through this panel and 15% of them were active in at least one assay; those are over-represented in the sample as a whole. The source made the active and inactive calls. Cut-off read from the data, not from the text of the source: active = growth inhibition above about 70%; inactive = the rest.

Assay: NCI Yeast Anticancer Drug Screen. Data for the rad50 strain (AID 155);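 note: 0% = growth of vehicle-only cultures of the same strain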
Details: S. cerevisiae rad50 strain growth inhibition; at 50.0 µM; stronger effect = higher value
In short: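 Compounds were tested on a yeast strain with an engineered DNA damage repair alteration; the reported value is growth inhibition normalised to vehicle treatment.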

Question: With `NS(=O)(=O)c1ccc(NC2=CC(=O)C(=O)c3ccccc32)cc1` as the compound, how does the growth inhibition read?
Answer: -6.4% (inactive)

Question: With `CC(=O)NC1CC(=O)N(c2ccccc2)C1=O` (stereo not given) as the compound, how does the growth inhibition read?
Answer: 16.4% (inactive)

Question: Which growth inhibition does the source give for `O=C1Nc2ccccc2C1O` (stereo not given) here?
Answer: 7.15% (inactive)

Question: With `N=c1ccn(CC(O)COc2ccccc2)cc1` (stereo not given) as the compound, how does the growth inhibition read?
Answer: -11.8% (inactive)

Question: Which growth inhibition does the source give for `CN(C)CCC(=O)N1CCc2c([nH]c3ccccc23)C1c1cccnc1` (stereo not given) here?
Answer: -15.2% (inactive)

Question: With `CCOC(=O)C(=[N+]=[N-])C(=O)CN1C(=O)c2ccccc2C1=O` as the compound, how does the growth inhibition read?
Answer: -21.6% (inactive)

Question: For `CCCCCCCCCC/C=C/c1c(C)[nH]c2ccccc2c1=O`, which growth inhibition is on record?
Answer: -11.9% (inactive)

Question: Which growth inhibition does the source give for `O=P12N(CCN1c1ccccc1)CCN2c1ccccc1` here?
Answer: -26.4% (inactive)

Question: For `O=C1OCC/C1=C1/NC2CCCCC2NC1=O` (stereo not given), which growth inhibition is on record?
Answer: -6.55% (inactive)

Question: For `C=C(C)C(=O)N1c2ccc(OC)cc2CC1C(=O)OCC` (stereo not given), which growth inhibition is on record?
Answer: -1.6% (inactive)

Question: With `C/C(=N\NC(=O)c1ccncc1)c1cccc(Br)c1` as the compound, how does the growth inhibition read?
Answer: 12% (inactive)

Question: Which growth inhibition does the source give for `NC(=O)SCC(=O)Nc1ccccc1O` here?
Answer: 14.6% (inactive)

Question: For `CCCCOP(=O)(OCCCC)C(c1ccccc1)(c1ccccc1)c1ccccc1`, which growth inhibition is on record?
Answer: 48.9% (inactive)

Question: For `Cn1ncc(C(=O)O)c1[N+](=O)[O-]`, which growth inhibition is on record?
Answer: 6.85% (inactive)

Question: Which growth inhibition does the source give for `CCNc1ncnc2c1cnn2C1CCCCC1` here?
Answer: 5.3% (inactive)

Question: With `C=CCOC1OC(CS(=O)(=O)O)C(OC(C)=O)C(OC(C)=O)C1OC(C)=O` (stereo not given) as the compound, how does the growth inhibition read?
Answer: 17.9% (inactive)

Question: For `C=C(C)COc1ccc(-c2ccccc2)cc1`, which growth inhibition is on record?
Answer: 24.5% (inactive)

Question: Which growth inhibition does the source give for `O=S(=O)(O)ON=C1c2ccccc2-c2ccccc21` here?
Answer: 0.6% (inactive)

Question: With `CC(=O)C1(N=Nc2ccc(S(N)(=O)=O)cc2)CCOC1=O` (stereo not given) as the compound, how does the growth inhibition read?
Answer: 1.35% (inactive)

Question: With `CC(C)C(N)=O` as the compound, how does the growth inhibition read?
Answer: 5.1% (inactive)

Question: Which growth inhibition does the source give for `Cc1[nH]ccc2c3ccc(=O)cc3n(S(=O)(=O)O)c12` here?
Answer: 10.7% (inactive)

Question: Which growth inhibition does the source give for `CC(C)CCC(=O)O` here?
Answer: -8.45% (inactive)

Question: For `CC1(C)N=C(N)NC(Nc2ccc(Cl)cc2)=N1`, which growth inhibition is on record?
Answer: 9.6% (inactive)

Question: With `Nc1nc(N)nc(Cc2ccccc2)n1` as the compound, how does the growth inhibition read?
Answer: -24.4% (inactive)

Question: For `C#CCC1CCCC/C1=N\Nc1ccc([N+](=O)[O-])cc1[N+](=O)[O-]` (stereo not given), which growth inhibition is on record?
Answer: 2.25% (inactive)

Question: With `Cc1ccc(S(=O)(=O)N(CCOS(C)(=O)=O)CCOS(C)(=O)=O)cc1` as the compound, how does the growth inhibition read?
Answer: 12.3% (inactive)

Question: For `CCOc1ccccc1/C=C1\NC(=O)NC1=O`, which growth inhibition is on record?
Answer: -38.6% (inactive)

Question: Which growth inhibition does the source give for `NC(=O)OCC(COc1ccc(Cl)cc1)OC(=O)c1cc([N+](=O)[O-])cc([N+](=O)[O-])c1` (stereo not given) here?
Answer: 29.2% (inactive)

Question: With `C(=NCCSSCCN=Cc1ccccc1)c1ccccc1` as the compound, how does the growth inhibition read?
Answer: 12.1% (inactive)

Question: Which growth inhibition does the source give for `CCN(CC)c1ncnc2c1nc(C)n2Nc1ccccc1` here?
Answer: 13.7% (inactive)

Question: With `O=C(NC(Cc1ccc(O)cc1)C(=O)O)C(=O)c1c[nH]c2ccc([N+](=O)[O-])cc12` (stereo not given) as the compound, how does the growth inhibition read?
Answer: 3.45% (inactive)

Question: With `CC(C#N)NC(=O)NC(C)C(N)=O` (stereo not given) as the compound, how does the growth inhibition read?
Answer: 3.85% (inactive)

Question: For `CN(C)CCCn1cnc2cc(Cl)c(Cl)cc21`, which growth inhibition is on record?
Answer: 0.2% (inactive)

Question: Which growth inhibition does the source give for `O=c1nc2n(cc1/C=C\Br)C1CC(O)C(CO2)O1` (stereo not given) here?
Answer: -51% (inactive)

Question: Which growth inhibition does the source give for `CC(C)(C)NC(=O)c1cccc(C(=O)NC(C)(C)C)n1` here?
Answer: 3.3% (inactive)

Question: With `COc1ccccc1N=NC1=C2Nc3ccccc3N=C1N(c1ccccc1OC)C(=S)N2c1ccccc1C` as the compound, how does the growth inhibition read?
Answer: -10.3% (inactive)

Question: Which growth inhibition does the source give for `Cc1cc(C)nc(Sc2c([N+](=O)[O-])ncn2C)n1` here?
Answer: 4.1% (inactive)

Question: Which growth inhibition does the source give for `CCOCCC(=N)OCC` here?
Answer: 11.2% (inactive)

Question: Which growth inhibition does the source give for `C/C=C\CCCCC` here?
Answer: 13.8% (inactive)

Question: Which growth inhibition does the source give for `CN(c1nc(=[N+](C)C)ss1)C1CCCCC1` here?
Answer: 9.4% (inactive)

Assay: NCI Yeast Anticancer Drug Screen. Data for the mec2-1 strain (AID 157)
Details: S. cerevisiae mec2-1 strain, at 50.0 µM, stronger effect = higher value
In short: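 Yeast mec2-1 mutant treated with compound. Readout: growth inhibition vs vehicle controls.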

Question: With `NS(=O)(=O)c1ccc(NC2=CC(=O)C(=O)c3ccccc32)cc1` as the compound, how does the growth inhibition read?
Answer: -5.6% (inactive)

Question: For `CC(=O)NC1CC(=O)N(c2ccccc2)C1=O` (stereo not given), which growth inhibition is on record?
Answer: 7.8% (inactive)

Question: Which growth inhibition does the source give for `O=C1Nc2ccccc2C1O` (stereo not given) here?
Answer: 3.3% (inactive)

Question: For `N=c1ccn(CC(O)COc2ccccc2)cc1` (stereo not given), which growth inhibition is on record?
Answer: -13.8% (inactive)

Question: With `CN(C)CCC(=O)N1CCc2c([nH]c3ccccc23)C1c1cccnc1` (stereo not given) as the compound, how does the growth inhibition read?
Answer: -34.6% (inactive)

Question: For `CCOC(=O)C(=[N+]=[N-])C(=O)CN1C(=O)c2ccccc2C1=O`, which growth inhibition is on record?
Answer: -7% (inactive)

Question: With `CCCCCCCCCC/C=C/c1c(C)[nH]c2ccccc2c1=O` as the compound, how does the growth inhibition read?
Answer: 8.7% (inactive)

Question: With `O=P12N(CCN1c1ccccc1)CCN2c1ccccc1` as the compound, how does the growth inhibition read?
Answer: -34.1% (inactive)

Question: For `O=C1OCC/C1=C1/NC2CCCCC2NC1=O` (stereo not given), which growth inhibition is on record?
Answer: -16.1% (inactive)

Question: Which growth inhibition does the source give for `C=C(C)C(=O)N1c2ccc(OC)cc2CC1C(=O)OCC` (stereo not given) here?
Answer: 16.6% (inactive)

Question: Which growth inhibition does the source give for `C/C(=N\NC(=O)c1ccncc1)c1cccc(Br)c1` here?
Answer: 13.9% (inactive)

Question: For `NC(=O)SCC(=O)Nc1ccccc1O`, which growth inhibition is on record?
Answer: -27.4% (inactive)

Question: With `CCCCOP(=O)(OCCCC)C(c1ccccc1)(c1ccccc1)c1ccccc1` as the compound, how does the growth inhibition read?
Answer: 42.5% (inactive)

Question: Which growth inhibition does the source give for `Cn1ncc(C(=O)O)c1[N+](=O)[O-]` here?
Answer: -14.5% (inactive)

Question: Which growth inhibition does the source give for `CCNc1ncnc2c1cnn2C1CCCCC1` here?
Answer: -7.15% (inactive)

Question: For `C=CCOC1OC(CS(=O)(=O)O)C(OC(C)=O)C(OC(C)=O)C1OC(C)=O` (stereo not given), which growth inhibition is on record?
Answer: 4.2% (inactive)

Question: For `C=C(C)COc1ccc(-c2ccccc2)cc1`, which growth inhibition is on record?
Answer: 7.35% (inactive)

Question: Which growth inhibition does the source give for `O=S(=O)(O)ON=C1c2ccccc2-c2ccccc21` here?
Answer: -10.7% (inactive)

Question: For `CC(=O)C1(N=Nc2ccc(S(N)(=O)=O)cc2)CCOC1=O` (stereo not given), which growth inhibition is on record?
Answer: -11.3% (inactive)

Question: For `CC(C)C(N)=O`, which growth inhibition is on record?
Answer: -0.1% (inactive)

Question: Which growth inhibition does the source give for `Cc1[nH]ccc2c3ccc(=O)cc3n(S(=O)(=O)O)c12` here?
Answer: -8.3% (inactive)

Question: With `CC(C)CCC(=O)O` as the compound, how does the growth inhibition read?
Answer: -9.1% (inactive)

Question: For `CC1(C)N=C(N)NC(Nc2ccc(Cl)cc2)=N1`, which growth inhibition is on record?
Answer: 9.05% (inactive)

Question: Which growth inhibition does the source give for `Nc1nc(N)nc(Cc2ccccc2)n1` here?
Answer: -3.45% (inactive)

Question: With `C#CCC1CCCC/C1=N\Nc1ccc([N+](=O)[O-])cc1[N+](=O)[O-]` (stereo not given) as the compound, how does the growth inhibition read?
Answer: 3.2% (inactive)

Question: With `Cc1ccc(S(=O)(=O)N(CCOS(C)(=O)=O)CCOS(C)(=O)=O)cc1` as the compound, how does the growth inhibition read?
Answer: -13.2% (inactive)

Question: For `CCOc1ccccc1/C=C1\NC(=O)NC1=O`, which growth inhibition is on record?
Answer: -35% (inactive)

Question: Which growth inhibition does the source give for `NC(=O)OCC(COc1ccc(Cl)cc1)OC(=O)c1cc([N+](=O)[O-])cc([N+](=O)[O-])c1` (stereo not given) here?
Answer: 23.9% (inactive)

Question: Which growth inhibition does the source give for `C(=NCCSSCCN=Cc1ccccc1)c1ccccc1` here?
Answer: 10.3% (inactive)

Question: With `CCN(CC)c1ncnc2c1nc(C)n2Nc1ccccc1` as the compound, how does the growth inhibition read?
Answer: -3.1% (inactive)

Question: Which growth inhibition does the source give for `O=C(NC(Cc1ccc(O)cc1)C(=O)O)C(=O)c1c[nH]c2ccc([N+](=O)[O-])cc12` (stereo not given) here?
Answer: 1.45% (inactive)

Question: With `CC(C#N)NC(=O)NC(C)C(N)=O` (stereo not given) as the compound, how does the growth inhibition read?
Answer: 6.3% (inactive)

Question: With `CN(C)CCCn1cnc2cc(Cl)c(Cl)cc21` as the compound, how does the growth inhibition read?
Answer: -6.4% (inactive)

Question: Which growth inhibition does the source give for `O=c1nc2n(cc1/C=C\Br)C1CC(O)C(CO2)O1` (stereo not given) here?
Answer: -24.6% (inactive)

Question: With `CC(C)(C)NC(=O)c1cccc(C(=O)NC(C)(C)C)n1` as the compound, how does the growth inhibition read?
Answer: -8% (inactive)

Question: Which growth inhibition does the source give for `COc1ccccc1N=NC1=C2Nc3ccccc3N=C1N(c1ccccc1OC)C(=S)N2c1ccccc1C` here?
Answer: -11.3% (inactive)

Question: Which growth inhibition does the source give for `Cc1cc(C)nc(Sc2c([N+](=O)[O-])ncn2C)n1` here?
Answer: -17.3% (inactive)

Question: Which growth inhibition does the source give for `CCOCCC(=N)OCC` here?
Answer: -4.7% (inactive)

Question: For `C/C=C\CCCCC`, which growth inhibition is on record?
Answer: 9.4% (inactive)

Question: For `CN(c1nc(=[N+](C)C)ss1)C1CCCCC1`, which growth inhibition is on record?
Answer: 17.2% (inactive)
